# PubChem BioAssay (NCATS)
# Values joined by “and” are separate entries in the source; they are usually repeats but may differ in a detail not shown here. Identical values can stand only once. Inconclusive results are not listed. Where a call stands in place of a potency, no number is given. Values without a mark were called inactive. Active and inactive are the calls of the source. Calls follow the shape of the dose curve; as a rule, active = well fitted curve in the direction sought with a large enough effect; inconclusive = small, poorly fitted or top-dose-only effect, or another doubt; inactive = no such curve, though single readings can be large; an effect the other way counts as inactive or inconclusive.
# How the values were obtained:
# [1] = Viability qHTS for spleen associated tyrosine kinase inhibitor (SYKi) naive MV4-11 cells (AID 1963823); details: MV4-11 AML viability, CellTiter-Glo luminescence, 72 h; series mostly up to 45 µM; also: nearly all actives have a fitted effect of over 40% in size
# How it was run: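 SYK inhibitor-naive MV4-11 cells, 500 per well, exposed to compounds for 72 hr at 37 C, 5% CO2. Viability read as CellTiter-Glo luminescence after 10 min at room temperature.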
# [2] = Cellular viability qHTS for adrenocortical cancer (ACC) cell line SW-13 (AID 1963989); details: SW-13 ACC cells viability, CellTiter-Glo, 48 h; activity (max response): hits give low values; also: nearly all actives have a fitted effect of over 65% in size;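 as to activity (max response): cells grown in serum-free medium with ITS supplement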
# How it was run: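 SW-13 cells in ITS-supplemented serum-free DMEM were plated overnight, then exposed for 48 h at 37C to compound titrations (up to 46 uM final). Viability was read by CellTiter-Glo luminescence; four-parameter logistic fits gave IC50 and efficacy.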
# [3] = Cellular viability qHTS for adrenocortical cancer (ACC) cell line NCI-H295R (AID 1963990); details: CellTiter-Glo ATP luminescence, 48 h; series mostly up to 46.1 µM; also: nearly all actives have a fitted effect of over 60% in size
# How it was run: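 Luminescent ATP read-out (CellTiter-Glo, 20 min RT) after 48 h drug exposure of NCI-H295R cells; a titration up to 46 uM final. Data normalized to doxorubicin (100% inhibition) and DMSO (0%); 4-parameter fit gives IC50, max response.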
# [4] = Viability qHTS for spleen associated tyrosine kinase inhibitor (SYKi) drug resistant MV4-11 cells (AID 1963824); details: SYKi-resistant MV4-11 viability, CellTiter-Glo, 72 h; series mostly up to 45 µM; also: nearly all actives have a fitted effect of over 35% in size
# How it was run: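 CellTiter-Glo luminescence, read 10 min after reagent addition, reports viability after a 72 hr compound exposure. Cells are an MV4-11 line made resistant to SYK inhibition, seeded at 500 per well onto compound-containing plates.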
# [5] = Quantitative highthroughput screen to assess conditional lethalithy of NOMO1 cells grown in RPMI1640 with untreated serum (RPMI+s) (AID 1963876); details: NOMO1 AML cells in RPMI+serum, CellTiter-Glo viability, 48 h; series mostly up to 45.8 µM; also: nearly all actives have a fitted effect of over 35% in size
# How it was run: (§1)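 Each medium arm—HPLM with 10% dialyzed FBS, or RPMI1640 with 5 mM glucose and 10% untreated or dialyzed FBS—was screened against an 11-point, 3-fold compound titration for 48 h at 37 °C, with CellTiter-Glo luminescence as endpoint.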
# [6] = Quantitative highthroughput screen to assess conditional lethalithy of NOMO1 cells grown in RPMI1640 with dialyzed fetal bovine serum (RPMI+ds) (AID 1963877); details: NOMO1 in RPMI+dialyzed FBS viability, ATP luminescence, 48 h; series mostly up to 45.8 µM; also: nearly all actives have a fitted effect of over 30% in size
# How it was run: as §1
# [7] = Quantitative highthroughput screen to assess conditional lethalithy of NOMO1 cells grown in Human Plasma-Like Medium with dialyzed fetal bovine serum (HPLM+ds) (AID 1963878); details: NOMO1 AML cells in HPLM+ds, CellTiter-Glo viability, 48 h; series mostly up to 45.8 µM; also: nearly all actives have a fitted effect of over 35% in size
# How it was run: as §1
# [8] = Quantitative highthroughput screen to assess conditional lethalithy of P12 Ichikawa cells grown in Human Plasma-Like Medium with dialyzed fetal bovine serum (HPLM+ds) (AID 1963879); details: ATP luminescence, 48 h; Potency: viability; series mostly up to 45.8 µM; also: nearly all actives have a fitted effect of over 35% in size
# How it was run: as §1
# [9] = Quantitative highthroughput screen to assess conditional lethalithy of P12 Ichikawa cells grown in RPMI1640 with dialyzed fetal bovine serum (RPMI+ds) (AID 1963880); details: ATP luminescence, 48 h; Potency: P12-Ichikawa viability; series mostly up to 45.8 µM; also: nearly all actives have a fitted effect of over 35% in size
# How it was run: as §1
# [10] = Quantitative highthroughput screen to assess conditional lethalithy of P12 Ichikawa cells grown in RPMI1640 with untreated serum (RPMI+s) (AID 1963881); details: ATP luminescence, 48 h; Potency: viability; series mostly up to 45.8 µM; also: nearly all actives have a fitted effect of over 35% in size
# How it was run: as §1
# [11] = Quantitative highthroughput screen to assess conditional lethalithy of SEM cells grown in Human Plasma-Like Medium with dialyzed fetal bovine serum (HPLM+ds) (AID 1963882); details: SEM B-ALL cells in HPLM+ds, CellTiter-Glo viability, 48 h; series mostly up to 45.8 µM; also: nearly all actives have a fitted effect of over 35% in size
# How it was run: as §1
# [12] = Quantitative highthroughput screen to assess conditional lethalithy of SEM cells grown in RPMI1640 with dialyzed fetal bovine serum (RPMI+ds) (AID 1963884); details: SEM B-ALL cells, RPMI+dialyzed FBS, CellTiter-Glo viability, 48 h; series mostly up to 45.8 µM; also: nearly all actives have a fitted effect of over 35% in size
# How it was run: as §1
# [13] = Quantitative highthroughput screen to assess conditional lethalithy of SEM cells grown in RPMI1640 with unreated serum (RPMI+s) (AID 1963883); details: SEM B-ALL cells, CellTiter-Glo viability, 48 h; series mostly up to 45.8 µM; also: nearly all actives have a fitted effect of over 35% in size
# How it was run: as §1
# Potency is read from the fitted curve at half-maximal effect.
structure (smiles),measurement,setting,value
COc1cc2nccc(Oc3ccc(NC(=O)c4cn(C(C)C)c(=O)n(-c5ccc(F)cc5)c4=O)cc3F)c2cc1OC,Potency,[1],0.186 µM (active)
same,activity (max response),[2],9.27%
same,Potency,[3],inactive
CC(C)(C)C(=O)OCOC(=O)[C@@H]1N2C(=O)[C@@H](NC(=O)[C@H](N)c3ccccc3)[C@H]2SC1(C)C,Potency,[1],inactive
same,activity (max response),[2],8.43%
same,Potency,[3],inactive
N#CC1(c2ccc(F)cc2)CCC(=O)CC1,Potency,[1],inactive
same,activity (max response),[2],6.7%
same,Potency,[3],inactive
Cn1ncc(Cl)c1-c1cc(C(=O)N[C@H](CN)Cc2ccc(F)c(F)c2)sc1Cl,Potency,[1],9.2 µM (active) and 5.9 µM (active)
same,Potency,[3],3.16 µM (active)
CCCCNc1ccc(C(=O)OCCOCCOCCOCCOCCOCCOCCOCCOCCOC)cc1,Potency,[1],10.6 µM (active)
same,Potency,[3],inactive
CC(C)(C)CC(C)(C)c1ccc(O)c(-n2nc3ccccc3n2)c1,Potency,[1],inactive
same,activity (max response),[2],4.68%
same,Potency,[3],inactive
CN(C)/N=N/c1nc[nH]c1C(N)=O,Potency,[1],inactive
same,activity (max response),[2],10.5%
same,Potency,[3],inactive
C=C1C[C@H]2[C@@H]3C=C(C)C4=CC(=O)CC[C@]4(C)[C@H]3CC[C@]2(C)[C@@]1(OC(C)=O)C(C)=O,Potency,[1],18.8 µM (active)
same,Potency,[3],inactive
COc1cccc2c1c(O)c(C(=O)N(C)c1ccc(C(F)(F)F)cc1)c(=O)n2C,Potency,[1],inactive
same,activity (max response),[2],-27.3%
same,Potency,[3],inactive
COc1ccc(S(=O)(=O)N[C@@H](CNc2nc(C)nc(N3CCC(c4ccc5c(n4)NCCC5)CC3)c2C)C(=O)O)cc1,Potency,[1],inactive
same,Potency,[3],inactive
O=C(O)c1ccccn1,Potency,[1],inactive
same,activity (max response),[2],1.31%
same,Potency,[3],inactive
Cc1cc(CCCOc2c(C)cc(-c3noc(C(F)(F)F)n3)cc2C)on1,Potency,[1],inactive
same,activity (max response),[2],-14.2%
same,Potency,[3],inactive
O=C1CC2(CCCC2)CC(=O)N1CCCCN1CCN(c2ncccn2)CC1,Potency,[1],9.44 µM (active)
same,activity (max response),[2],-4.13%
same,Potency,[3],inactive
CN(C)CCNC(=O)NC[C@H]1CC[C@@H]2[C@H](O1)c1cc(C(F)(F)F)ccc1N[C@H]2c1ccccc1,Potency,[1],0.148 µM (active)
same,Potency,[2],0.251 µM (active)
same,Potency,[3],0.891 µM (active)
O=C1c2cccc(O)c2C(=O)c2c(O)cccc21,Potency,[1],inactive
same,activity (max response),[2],1.51%
same,Potency,[3],inactive
Cc1ccsc1C(=CCCN1CCC[C@@H](C(=O)O)C1)c1sccc1C,Potency,[1],inactive
same,Potency,[3],inactive
Cc1ccc(/C=N/n2c(-c3ccccc3)csc2=S)cc1,Potency,[1],inactive
same,activity (max response),[2],8.75%
same,Potency,[3],inactive
c1ccc2c(c1)CCc1ccccc1N2,Potency,[1],inactive
same,activity (max response),[2],-6.25%
same,Potency,[3],inactive
Cc1cc(O)c(C)c(C)c1O,Potency,[1],inactive
same,activity (max response),[2],6.25%
same,Potency,[3],inactive
CN(C)CCn1nnnc1SCC1=C(C(=O)O)N2C(=O)[C@@H](NC(=O)Cc3csc(N)n3)[C@H]2SC1,Potency,[1],inactive
same,Potency,[3],inactive
CN(C)CCCSc1ccccc1NC(=O)/C=C/c1ccccc1,Potency,[1],inactive
same,Potency,[3],inactive
O=C1CCCc2c(O)cccc21,Potency,[1],inactive
same,activity (max response),[2],-6.15%
same,Potency,[3],inactive
C[C@]12CC[C@@H]3c4ccc(O)cc4CC[C@H]3[C@@H]1CC[C@@H]2O,Potency,[1],16.6 µM (active)
same,Potency,[3],7.94 µM (active)
CC(C(=O)O)c1ccc(/C=C2\CCCCC2=O)cc1 (centres undefined),Potency,[1],inactive
same,activity (max response),[2],8.31%
same,Potency,[3],inactive
CCCOC(=O)c1ccc(N)cc1,Potency,[1],inactive
same,Potency,[3],inactive
CN[C@@H]1[C@H](O)[C@H](NC)[C@H]2O[C@@]3(O)C(=O)C[C@@H](C)O[C@H]3O[C@@H]2[C@H]1O,Potency,[1],inactive
same,activity (max response),[2],16.5%
same,Potency,[3],inactive
Clc1ccc(Nc2nnc(Cc3ccncc3)c3ccccc23)cc1,Potency,[4],10.6 µM (active)
same,Potency,[5],inactive
same,Potency,[6],inactive
same,Potency,[7],inactive
same,Potency,[8],inactive
same,Potency,[9],inactive
same,Potency,[10],inactive
COC(=O)N1CC2(CC2)C[C@H](C(=O)NO)[C@H]1C(=O)N1CCN(c2ccccc2)CC1,Potency,[4],inactive
same,Potency,[5],524 nM (active)
same,Potency,[6],3.31 µM (active)
same,Potency,[7],295 nM (active)
same,Potency,[8],331 nM (active)
same,Potency,[9],1.05 µM (active)
same,Potency,[10],2.34 µM (active)
same,Potency,[11],1.17 µM (active)
same,Potency,[12],660 nM (active)
same,activity (max response),[2],-14.2%
same,Potency,[3],inactive
CC(C)[C@H](CO)Nc1nc(Nc2cccc(Cl)c2)c2ncn(C(C)C)c2n1,Potency,[4],3.32 µM (active)
same,Potency,[5],2090 nM (active)
same,Potency,[6],2.35 µM (active)
same,Potency,[7],743 nM (active)
same,Potency,[8],4180 nM (active)
same,Potency,[9],5.9 µM (active)
same,Potency,[10],8.33 µM (active)
same,Potency,[11],1.32 µM (active)
same,Potency,[13],372 nM (active)
same,Potency,[12],418 nM (active)
same,Potency,[2],22.4 µM (active)
same,Potency,[3],20 µM (active)
